Reference: PubChem BioAssay (EPA / NIEHS)
Results filed as inconclusive are left out. Activity calls are given as the source filed them. Rule for the calls, unless noted: active = hit-call score of the fitted dose curve at least 0.9, where 1 is the maximum; inactive = score below 0.9.

Assays:
[1] = CCTE_Harrill_HTTr_Viability_MCF7: CCTE's 6-hour Cell Viability Assessment for the High-Throughput Transcriptomics (HTTr) Platform, in MCF-7 cells cultured in DMEM + 10% fetal bovine serum, Harrill Lab (AID 2284010)
Outline: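 Eight-point concentration series, six-hour exposure. Propidium iodide exclusion imaged to assess membrane integrity as a cytotoxicity readout; bidirectional fitting was done with DMSO as negative control and activity baseline.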

[2] = CCTE_Harrill_HTTr_Apoptosis_MCF7: CCTE's 6-hour Apoptosis Assessment for the High-Throughput Transcriptomics (HTTr) Platform, in MCF-7 cells cultured in DMEM + 10% fetal bovine serum, Harrill Lab (AID 2284011)
Outline: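 Apoptosis in MCF-7 cells grown in DMEM with 10% fetal bovine serum was scored after a six hour exposure by high content imaging of caspase-3/7 activation (CellEvent Caspase 3/7 Green), with DMSO serving as negative control and baseline.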

[3] = CCTE_Harrill_HTTr_CellCount_MCF7: CCTE's Cell Proliferation Assessment for the High-Throughput Transcriptomics (HTTr) Platform, Harrill Lab (AID 2284012; active = hit-call score of the fitted dose curve at least 0.9, where 1 is the maximum;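 note: count of Hoechst-stained nuclei per well by high-content imaging in MCF-7 cells; cells exposed to compound for six hours; intended direction is loss of nuclei count meaning fewer cells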)
Outline: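 For this full-screen endpoint, MCF-7 cultures received eight compound dilutions for six hours. Well nuclei counts from Hoechst imaging were analyzed relative to DMSO.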

SMILES	outcome [1]	outcome [2]	outcome [3]
Cc1cc(F)ccc1-c1cc(N2CC[C@@H](O)[C@H]2CO)ncc1N(C)C(=O)C(C)(C)c1cc(C(F)(F)F)cc(C(F)(F)F)c1	inactive	inactive	inactive
O=C(Nc1ccc(Cl)cc1)Nc1ccc(Cl)c(Cl)c1	inactive	–	–
CCCCCc1ccc(N)cc1	inactive	inactive	inactive
CCCCCCCCCCCC[N+](C)(C)C	inactive	inactive	inactive
COCC(C)OCC(C)OCC(C)O (stereo not drawn)	inactive	–	–
O=C(O)Cc1cc(I)c(Oc2ccc(O)c(I)c2)c(I)c1	inactive	–	inactive
O=C(O)Cn1c(=O)n(Cc2ccc(Br)cc2F)c(=O)c2ccc(Cl)cc21	inactive	inactive	–
Cc1cccc2ccccc12	inactive	–	inactive
Cc1occc1C(=O)Nc1ccc(C(=O)N2CCC(F)(F)/C(=C\C(=O)N3CCC(N4CCCCC4)CC3)c3ccccc32)cc1	inactive	inactive	inactive
CC(C)(C)c1csc(-c2cc3cc(OCc4ccccc4CC(=O)O)ccc3o2)n1	inactive	inactive	–
CCCCCCCCCC(=O)O	inactive	inactive	inactive
O=C1c2ccccc2C(=O)N1CCc1noc(-c2ccc(CN3CCCCCC3)s2)n1	inactive	–	inactive
CN1C(=O)N(c2ccccc2Br)Cc2cnc(Nc3ccc4c(c3)OCC(CO)O4)nc21 (stereo not drawn)	inactive	inactive	inactive
O=c1ccc2ccccc2o1	inactive	–	inactive
O=C1CCC(C2CCCCC2)CC1	inactive	inactive	inactive
C[C@]12CC[C@@H]3c4ccc(O)cc4CC[C@H]3[C@@H]1CCC2=O	inactive	inactive	inactive
